Laboratory results from PubChem BioAssay AID1259341 (Broad Institute, 2017).
A number with no mark means an inactive call. The source made the active and inactive calls.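 The calls were made as follows: active = activity change under -35% in any replicate well, with more than 20 beads read in that well; inactive = the rest.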

Molecular target: Caspase recruitment domain-containing protein 9 (Homo sapiens) + E3 ubiquitin-protein ligase TRIM62 (Homo sapiens) (UniProt Q9H257+Q9BVG3)
Assay: CARD9/TRIM62 protein interaction inhibitors – cell lysate, HEK293FT lysates, Luminex bead ELISA, primary screen (AID 1259341);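 also: PE anti-Flag signal of Flag-CARD9 captured by myc-TRIM62 beads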
Settings: PE fluorescence, active compounds read low, concentration not given here

Chain of Caspase recruitment domain-containing protein 9 (Homo sapiens) + E3 ubiquitin-protein ligase TRIM62 (Homo sapiens) (Q9BVG3 whole entry, looked up, the tested form may be a part): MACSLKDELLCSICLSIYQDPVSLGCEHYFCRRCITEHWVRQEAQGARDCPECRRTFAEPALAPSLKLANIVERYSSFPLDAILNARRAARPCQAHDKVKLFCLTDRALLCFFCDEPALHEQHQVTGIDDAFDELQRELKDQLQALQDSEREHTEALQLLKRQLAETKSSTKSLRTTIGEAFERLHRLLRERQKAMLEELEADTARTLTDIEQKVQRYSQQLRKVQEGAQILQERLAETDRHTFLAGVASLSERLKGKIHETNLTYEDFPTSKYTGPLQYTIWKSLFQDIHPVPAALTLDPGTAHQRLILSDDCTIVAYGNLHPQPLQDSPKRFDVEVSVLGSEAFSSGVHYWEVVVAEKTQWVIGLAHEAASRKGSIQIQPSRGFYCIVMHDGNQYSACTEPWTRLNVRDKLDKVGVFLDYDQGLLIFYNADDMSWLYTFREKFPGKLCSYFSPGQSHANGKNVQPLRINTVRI
Chain of Caspase recruitment domain-containing protein 9 (Homo sapiens) + E3 ubiquitin-protein ligase TRIM62 (Homo sapiens) (Q9H257 whole entry, looked up, the tested form may be a part): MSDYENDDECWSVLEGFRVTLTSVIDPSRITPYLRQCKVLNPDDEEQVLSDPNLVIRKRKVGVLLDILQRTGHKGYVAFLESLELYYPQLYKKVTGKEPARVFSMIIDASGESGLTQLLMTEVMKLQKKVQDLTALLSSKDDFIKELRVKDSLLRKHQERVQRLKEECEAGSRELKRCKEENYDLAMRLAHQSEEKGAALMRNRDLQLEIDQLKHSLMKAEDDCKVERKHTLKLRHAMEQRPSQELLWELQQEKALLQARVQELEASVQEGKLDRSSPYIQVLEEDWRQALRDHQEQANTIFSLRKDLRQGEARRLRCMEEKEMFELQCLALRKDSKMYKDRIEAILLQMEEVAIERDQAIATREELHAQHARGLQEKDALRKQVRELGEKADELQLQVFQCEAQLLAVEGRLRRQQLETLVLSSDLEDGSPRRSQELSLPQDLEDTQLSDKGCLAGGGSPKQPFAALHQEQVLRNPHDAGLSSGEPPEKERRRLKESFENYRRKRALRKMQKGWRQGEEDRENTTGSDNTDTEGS

Structure (SMILES)	activity change, negative = inhibition
Cc1cnc(C)c(N2CCN(C(=O)[C@H]3CC[C@@H](N)C3)CC2)n1	2.01%
C[C@H](CO)N1C[C@H](C)[C@@H](CN(C)CC2CCCCC2)OCCCC[C@H](C)Oc2ccc(NS(=O)(=O)c3ccccc3)cc2C1=O	7.12%
Cn1ncc2c(NNC(=O)c3cc(O)cc(O)c3)ncnc21	1.25%
c1ccc(-c2nc(-c3ccco3)n3ccccc23)cc1	-5.09%
Nc1ccc(-c2cccc(CN3CCCC3)c2)cc1	-3.56%
Fc1ccc(CSc2nnc(-c3cccnc3)n2Cc2ccco2)cc1	0.116%
CCC12CCCN3CCc4c(n(c5ccccc45)C(O)(C(=O)OC)C1)C32 (stereo unspecified)	-2.25%
CCOc1ccc(-n2c3nc4ccccc4nc3c3c(=O)n(Cc4ccco4)cnc32)cc1	6.8%
CCOC(=O)C1CCN(C(=O)CN(Cc2ccccc2)S(C)(=O)=O)CC1	-5.24%
CCNc1ncc(C(=O)NCCc2nc3c(s2)CCCC3)cn1	-3.32%
c1cn(CCc2noc(C3CCCC3)n2)c(-c2cc3n(n2)CCCNC3)n1	-12.3%
COCCn1c(C)cc(-c2csc(N)n2)c1C	0.765%
CC(C)(C)c1ccc(-c2nc(C#N)c(NCc3ccncc3)o2)cc1	6.53%
Cc1ccc(-c2cc(C(=O)Nc3ccccn3)c3ccccc3n2)o1	-4.7%
Cc1c(/C=C/c2nc3ccccc3c(=O)n2-c2ccccn2)c2ccccc2n1C	-1.2%
C[C@H](CO)N1C[C@H](C)[C@@H](CN(C)C(=O)C2CCCCC2)OCCCC[C@H](C)Oc2ccc(NS(C)(=O)=O)cc2C1=O	9.86%
CCOc1ccccc1NC(=O)N1CCCC(c2nccn2CCOC)C1 (stereo unspecified)	-5.04%
O=c1/c(=C/c2ccco2)sc2nc3ccccc3n12	0.484%

Structure (SMILES)	activity change, negative = inhibition
O=C(Nc1nncs1)c1cc(-c2ccco2)nc2ccccc12	-5.26%
CCCc1oc(C(=O)O)cc1CN	-4.57%
CS(=O)(=O)N1CCN(c2ccc([N+](=O)[O-])c(SCc3ccco3)c2)CC1	-5.97%
CN(c1ccccc1C(=O)NCc1ccco1)S(C)(=O)=O	-3.12%
NC(=O)C1(N2CCCCC2)CCN(c2ccc(NC(=O)c3cccc(Cl)c3)cc2C(=O)O)CC1	-49% (active)
O=C(Nc1nccs1)c1cc(-c2ccccn2)nc2c(Cl)cccc12	-0.831%
Nc1cc2c(cc1O)CCCC2	-4.6%
Cc1[nH]c2ccc(Cl)cc2c(=O)c1CN1CCCC1	0.531%
CC(=O)c1sc2nc(-c3ccco3)ccc2c1N	-8.74%
O=C(Cn1c(=O)cc(C(=O)N2CCc3ccccc3C2)c2ccccc21)NCc1ccc2c(c1)OCO2	-5.84%
O=C1CS/C(=N\N=C\c2ccco2)N1c1ccccc1	-3.42%
O=C(Nc1nc(-c2nc3ccccc3s2)cs1)c1ccco1	1.21%
Cc1noc(C)c1S(=O)(=O)Nc1ccc2c(c1)C(=O)N([C@H](C)CO)C[C@H](C)[C@@H](CN(C)C(=O)C1CCCCC1)OCCCC[C@H](C)O2	7.66%
NC(=O)C1(N2CCCCC2)CCN(c2ncc(NC(=O)c3cccs3)cc2C(=O)O)CC1	-9.12%
O=C(CCN1CCOCC1)c1ccc2c(c1)OCCO2	10.8%
NC(=O)c1ccc(CN2C(=O)C3(CCNCC3)Nc3ccccc32)cc1	-4.33%
Cc1oc(CSCc2cc(C(=O)O)c(C)o2)cc1C(=O)O	1.21%
O=C(NC1CC1)c1cc(-c2ccco2)nc2ccccc12	-6.41%
